SMILES strings stand for the structures. Results filed as inconclusive are left out. Values without a mark were called inactive. The call rests on the fitted dose curve; in most records, active means well fitted inhibition curve with a large enough effect in the signal ratio, with a control signal flat (not every such curve was filed as active); inconclusive means small, poorly fitted or top-dose-only effect, or effect the other way, or a change in a side signal; inactive means no such curve, though single readings can be large or run the other way; the % refers to the signal ratio.
On the % scale 0 is the no-effect control and ±100 the full control effect.

Retinoic acid receptor RXR-alpha (Homo sapiens), sequence (P19793 whole entry, looked up): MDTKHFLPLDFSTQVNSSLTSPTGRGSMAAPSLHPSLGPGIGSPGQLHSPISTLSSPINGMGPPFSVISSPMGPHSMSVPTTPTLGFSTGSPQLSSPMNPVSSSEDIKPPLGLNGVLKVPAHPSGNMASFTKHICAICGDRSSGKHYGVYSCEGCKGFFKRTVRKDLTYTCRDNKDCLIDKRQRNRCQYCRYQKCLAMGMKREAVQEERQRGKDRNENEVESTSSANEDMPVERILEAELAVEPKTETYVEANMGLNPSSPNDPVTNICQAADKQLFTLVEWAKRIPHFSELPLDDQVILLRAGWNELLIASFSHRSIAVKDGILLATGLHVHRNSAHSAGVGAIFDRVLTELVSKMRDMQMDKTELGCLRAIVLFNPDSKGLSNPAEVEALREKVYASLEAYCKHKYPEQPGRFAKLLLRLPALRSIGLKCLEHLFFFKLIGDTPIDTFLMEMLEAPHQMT

This experiment addresses Retinoic acid receptor RXR-alpha (Homo sapiens) (UniProt P19793). As to the kind of experiment: qHTS assay for small molecule antagonists of retinoid X receptor alpha signaling (AID 588546). The note with it: HEK293T RXRa-UAS-bla, beta-lactamase ratio, antagonist mode. The text has this: NIH Chemical Genomics Center [NCGC] U.S. Environmental Protection Agency [EPA] National Institutes of Environmental Health Sciences [NIEHS] National Toxicology Program [NTP] NCGC Assay Overview The Retinoid X receptor (RXR), a nuclear hormone receptor is expressed in liver, spleen, placenta, epidermis, central nervous system. These receptors are able to form homo and heterodimers with other nuclear receptors and due to this heterodimerizing ability, RXR functions as master regulators producing diverse physiological effects. Three subtypes of RXR exist; alpha, beta and gamma. Retinoid X receptor alpha (RXR-alpha) has potential roles in metabolic signaling pathways, skin alopecia, dermal cysts, cardiac development, insulin sensitization etc. Therefore screening environmental chemicals on RXR-alpha signaling can be used for the studies focused on such therapeutic applications.
NCGC Assay Protocol Summary Using a beta-lactamase reporter-gene under control of Retinoid X receptor--alpha (RXR-alpha) response element, a cell-based assay [GeneBLAzer (RXR-alpha -UAS-bla assay developed by Invitrogen] was used to measure RXR-alpha ligands signaling. GeneBLAzer RXR-alpha -UAS-bla HEK293T cells were used with assay medium containing 2% charcoal-stripped FBS. The assay was performed in clear bottom black Greiner 1536-well plates. Library compounds were measured for their ability to inhibit the reporter gene activity. Compounds were screened in a titration series in 1536-well format. The fluorescence intensity (405 nm excitation, 460/530 nm emission) was measured using an EnVision plate reader. Data was normalized relative to 9-cis-retinoic acid control (500 nM, 100%), and DMSO only wells (basal, 0%). Concentration-response titration points for each compound were fitted to the Hill equation yielding concentrations of half-maximal inhibition (IC50) and maximal response (efficacy) values. qHTS protocol for RXR-alpha beta-lactamase assay in antagonist mode [Step] [Parameter] [Value] [Description] 1. Reagent; 5 uL; 2500 cells/well 2. Incubation; 37 C for 4 hrs 3. Compounds; 23 nL; 0.59 nM to 92 uM 4. Controls (DMSO); 23 nL 5. Agonist (Stimulator); 1uL; 9-cis-retinoic acid at 500 nM and 100 nM final concentrations 6. Incubation; 37 C for 18 hrs 7. Detection reagent; 1 uL of CCF4-dye 8. Incubation; RT for 2 hrs 9. Detection; Fluorescence; Envision plate reader
Take `CC(CCl)OC(C)CCl` (stereo not given): the max response is 19.4%.

Regarding `O=C(O)CCSSCCC(=O)O`, the max response was -2.74%.

As for `CCCCCCCCC`, the max response was 0.715%.

Take `O=Cc1c(Cl)cccc1Cl`: the max response was -1.18%.

As to `Oc1c(Cl)ccc(Cl)c1Cl`, the max response was 17.5%.

Take `CC(C)CO`: the max response is -7%.

Regarding `CC(=O)Nc1cccc(N)c1`, the max response was 6.6%.

With `CC/C=C/C#N`, the max response is 10.5%.

For the molecule `CCCOCC(C)O` (stereo not given), the max response was 0.524%.

Take `Cc1cccc(C)c1`: the max response is -1.87%.

Turning to `O=C(O)c1ccc(CO)o1`, the max response was -4.1%.

For the molecule `COc1ccc(N)c(C)c1`, the max response was 8.01%.

On to `Cc1c(N)cccc1N`, for which the max response is -6.28%.

`Cc1cccc(C(=O)O)c1`: the max response was 12.5%.

As for `CC(=O)OC(C)C`, the max response was 7.02%.

Take `NC(=O)c1cccc([N+](=O)[O-])c1`: the max response was -6.67%.

Consider `NS(=O)(=O)O`, for which the max response is 17%.

For `C=Cc1ccccc1C=C`, the max response was -4.16%.

In the case of `CC(=O)OCCC(C)C`, the max response was 2.22%.

Turning to `COC(=O)CCCC(=O)OC`, the max response was -11%.

For `c1ccc2n[nH]nc2c1`, the max response is -7.97%.

`CC1(N)CCC(C(C)(C)N)CC1` (stereo not given): the max response is 0.335%.

For `C=C(C)OC(C)=O`, the max response was -11.4%.

For `NCCCCCCN`, the max response is 17.1%.

Consider `C=C(C)C(=O)OCC(C)C`, for which the max response was -6.82%.

Take `Cc1ccc(C(=O)O)cc1`: the max response is -5.24%.

As to `Cc1nc2ccc(Cl)cc2[nH]1`, the max response is -12.1%.

As for `Nc1nc(CC(=O)O)cs1`, the max response is -13.3%.

As to `O=[N+]([O-])c1cccc(C(F)(F)F)c1`, the max response was -2.39%.

Take `CCCCCCO`: the max response was -1.79%.

Regarding `C/C=C(/C)C#N`, the max response was 32%.

`C=CCCCCCC`: the max response is -6.3%.

As for `CCOc1cccc(N)c1`, the max response is -4.73%.

Take `O=C(O)c1ccc(Cl)c(Cl)c1`: the max response was 14.6%.

Turning to `CCC=O`, the max response is 0.991%.

For `Cc1ccccc1C#N`, the max response was 15.6%.

For the molecule `CC(C)C=O`, the max response was 8.49%.

For the molecule `CCN(C(=O)N(CC)c1ccccc1)c1ccccc1`, the max response is 0.622%.

As for `CCCCCCC=O`, the max response is 7.58%.

On to `BrC(Br)C(Br)Br`, for which the max response was -0.43%.
